The source of these data is PubChem BioAssay (Tox21).

Inconclusive results are not listed. Calls of active or inactive are those of the source. Unless noted, calls follow the shape of the dose curve; as a rule, active = well fitted curve in the direction sought with a large enough effect in the repeat runs; inconclusive = weak or mixed curves; inactive = no such curve, though single readings can be large; an effect the other way counts as inactive or inconclusive.

Test [1] is described as follows: qHTS assay to identify small molecule antagonists of the estrogen related receptor (ERR) signaling pathway - cell viability counter screen (AID 1224818).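 Also: viability measured after 17.5 h of compound exposure.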 An outline of the steps:
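Multiplexed counter screen to separate cytotoxic compounds from true ERR modulators. ERR cells received DMSO-dissolved compounds after a 6 h pre-incubation, were exposed 17.5 h at 37 C, then assayed with CellTiter-Fluor fluorescence.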
Background: In qHTS, concentration-response curves come from the screen itself.

Test [2] in a line: qHTS assay to identify small molecule antagonists of the estrogen related receptor (ERR) signaling pathway (AID 1224819; also: nearly all actives have a fitted effect of over 50% in size). An outline of the steps: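 Seed ERR cells 2,000/well; rest 6 h at 37 C/5% CO2; pin compounds in DMSO; incubate 18 h at 37 C; add One-Glo; wait 30 min at room temperature; measure luminescence.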
The nature of test [3]: qHTS assay to identify small molecule agonists of the estrogen related receptor (ERR) signaling pathway (AID 1224820). An outline of the steps:
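ERR reporter cells (NTP line) plated 2,000/well, incubated 6 h at 37 C/5% CO2, then pinned with compounds in DMSO and held 18 h at 37 C. One-Glo added; luminescence read after 30 min at room temperature.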

Test [4] concerns estrogen-related receptor alpha (ERRalpha) with PGC-1alpha coactivator, human. Kind of test: qHTS assay to identify small molecule antagonists of the estrogen related receptor signaling pathway with the pleiotropic PPARgamma coactivator (PGC) (AID 1224821; calls by dose curve; also: nearly all actives have a fitted effect of over 50% in size). An outline of the steps:
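Cells engineered for PGC/ERR signalling (line from NTP) were plated 6 h at 37 C/5% CO2, then exposed to DMSO-dissolved compound for 18 h at 37 C. Luciferase activity was read by One-Glo luminescence after 30 min at room temperature.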

Test [5] is described as follows: qHTS assay to identify small molecule antagonists of the estrogen related receptor signaling pathway with the pleiotropic PPARgamma coactivator (PGC) cell viability counter screen (AID 1224822;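 also: viability read after 17.5 h compound exposure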). An outline of the steps:
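Cells: PGC/ERR, 2,000/well, 1536-well format. Pre-incubation 6 h, 37 C/5% CO2. Compound exposure 17.5 h, 37 C. Detection: CellTiter-Fluor, 30 min, fluorescence.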

A short description of test [6]: qHTS assay to identify small molecule agonists of the estrogen related receptor signaling pathway with the pleiotropic PPARgamma coactivator (PGC) (AID 1224823). An outline of the steps:
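PGC/ERR reporter cells were seeded, rested 6 h at 37 C/5% CO2, then exposed to compounds in DMSO by pin transfer for 18 h at 37 C. Luciferase activity was read as luminescence after One-Glo reagent and 30 min at room temperature.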
Potency is read from the fitted curve at half-maximal effect.

On to `Cc1ccc(O)c(N=Nc2ccccc2)n1`, for which the Potency entry in test [1], in test [2], in test [4] and in test [6] was “inactive” in each case. The Potency in test [3] is 8.41 µM (active); in test [5], 5.52 µM (active).

As for `NCCCNCCCCNCCCN`, the Potency entry in test [1], in test [2], in test [3], in test [4], in test [5] and in test [6] was “inactive” throughout.

With `CC(C)Cc1ccc([C@H](C)C(=O)O)cc1`, the Potency entry in test [1], in test [2], in test [3], in test [4], in test [5] and in test [6] was “inactive” throughout.

With `CN1CC(O)C(O)C(O)C1CO` (stereo not drawn), the Potency result in test [1], in test [2], in test [3], in test [4], in test [5] and in test [6] was “inactive” each time.

With `N[C@@H](Cc1cnc[nH]1)C(=O)O`, the Potency entry in test [1], in test [2], in test [3], in test [4], in test [5] and in test [6] was “inactive” in each case.

`CCCn1c(=O)[nH]c(=O)c2[nH]cnc21`: the Potency entry in test [1], in test [2], in test [3], in test [4], in test [5] and in test [6] was “inactive” throughout.

With `C=C/C(C)=C/[C@@]1(C)SC(=O)C(C)=C1O`, the Potency entry in test [1], in test [2], in test [3], in test [4], in test [5] and in test [6] was “inactive” each time.

In the case of `N[C@H](CO)C(=O)O`, the Potency result in test [1], in test [2], in test [3], in test [4], in test [5] and in test [6] was “inactive” in each case.

For the compound `CN1CCc2cc(Cl)c(O)cc2[C@@H](c2ccccc2)C1`, the Potency entry in test [1], in test [2], in test [3], in test [4], in test [5] and in test [6] was “inactive” throughout.

Regarding `CC(C)(Sc1ccc(CCN(CCCCC2CCCCC2)C(=O)NC2CCCCC2)cc1)C(=O)O`, the Potency result in test [1], in test [2], in test [3], in test [4], in test [5] and in test [6] was “inactive” throughout.

For the compound `C=CCNc1ncnc2ccc(Br)cc12`, the Potency entry in test [1], in test [3], in test [5] and in test [6] was “inactive” in each case. Also, the Potency in test [2] was 9.44 µM (active); in test [4], 10.2 µM (active).

On to `OC[C@H]1O[C@@H](n2cnc3c(NC4CCCC4)ncnc32)[C@H](O)C1O` (stereo partly drawn), for which the Potency entry in test [1], in test [2], in test [3], in test [4] and in test [5] was “inactive” each time. The Potency in test [6] was 3.1 µM (active).

As to `O=C1NC(=O)/C(=C/c2ccc3c(c2)OC(F)(F)O3)S1`, the Potency result in test [1], in test [2], in test [4], in test [5] and in test [6] was “inactive” throughout. Further, in test [3], the Potency is 3.16 µM (active).

With `COc1ccc(-c2cc3ncc(C)n3c(Nc3ncccc3C(N)=O)n2)cc1OC`, the Potency entry in test [1], in test [3], in test [5] and in test [6] was “inactive” throughout. Also, the Potency in test [2] was 2.87 µM (active); in test [4], 2.37 µM (active).

On to `CN(CC[C@@H](Oc1ccc(C(F)(F)F)cc1)c1ccccc1)CC(=O)O`, for which the Potency result in test [1], in test [2], in test [3], in test [4], in test [5] and in test [6] was “inactive” throughout.

Regarding `CCN(CC)CCCCNc1ncc2cc(-c3c(Cl)cccc3Cl)c(NC(=O)NC(C)(C)C)nc2n1`, the results for the Potency in test [1], in test [2] and in test [5] were 22 µM (active), 2.37 µM (active) and 13.3 µM (active), respectively. Further, the Potency entry in test [3], in test [4] and in test [6] was “inactive” throughout.

With `C=CC[C@H](N)C(=O)O`, the Potency entry in test [1], in test [2], in test [3], in test [4], in test [5] and in test [6] was “inactive” each time.

For `CCC(CO)Nc1nc(NCc2ccccc2)c2ncn(C(C)C)c2n1` (stereo not drawn), the Potency entry in test [1], in test [2], in test [3], in test [4], in test [5] and in test [6] was “inactive” throughout.

For `NC1CCN(O)C1=O` (stereo not drawn), the Potency entry in test [1], in test [2], in test [3], in test [4], in test [5] and in test [6] was “inactive” in each case.

Regarding `Oc1ccc(Cn2cc[nH]c2=S)cc1`, the Potency result in test [1], in test [2], in test [3], in test [4], in test [5] and in test [6] was “inactive” throughout.

With `CNCCC(Oc1ccccc1C)c1ccccc1` (stereo not drawn), the Potency entry in test [1], in test [2], in test [3], in test [4], in test [5] and in test [6] was “inactive” throughout.

In the case of `OC[C@H]1NC[C@@H](O)[C@@H]1O`, the Potency result in test [1], in test [2], in test [3], in test [4], in test [5] and in test [6] was “inactive” each time.

`CSC(N)=NCCC[C@H](N)C(=O)O`: the Potency entry in test [1], in test [2], in test [3], in test [4], in test [5] and in test [6] was “inactive” in each case.

`O=C(O)C1=CCCNC1`: the Potency result in test [1], in test [2], in test [3], in test [4], in test [5] and in test [6] was “inactive” in each case.

Consider `O=c1[nH]c2cc([N+](=O)[O-])c([N+](=O)[O-])cc2[nH]c1=O`, for which the Potency entry in test [1], in test [2], in test [3], in test [4], in test [5] and in test [6] was “inactive” in each case.

With `OC[C@H]1O[C@@H](n2cnc3c(NC4CCCCC4)ncnc32)[C@H](O)[C@@H]1O`, the Potency result in test [1], in test [2], in test [3], in test [4] and in test [5] was “inactive” in each case. In test [6], the Potency is 8.74 µM (active).

Consider `O=c1cc(-c2ccccc2)oc2c(O)c(O)ccc12`, for which the Potency result in test [1], in test [2], in test [3], in test [4], in test [5] and in test [6] was “inactive” each time.

Take `N=c1c[n+](N2CCOCC2)[n-]o1`: the Potency result in test [1], in test [2], in test [3], in test [4], in test [5] and in test [6] was “inactive” throughout.

Take `O=C(O)Cc1c[nH]c2ccc(O)cc12`: the Potency result in test [1], in test [2], in test [3], in test [4], in test [5] and in test [6] was “inactive” each time.

As for `CCC(NC(C)C)C(O)c1ccc(O)c(O)c1` (stereo not drawn), the Potency result in test [1], in test [2], in test [3], in test [4], in test [5] and in test [6] was “inactive” each time.

Turning to `O=C(O)c1cc(=O)c2ccccc2[nH]1`, the Potency entry in test [1], in test [2], in test [3], in test [4], in test [5] and in test [6] was “inactive” in each case.

For `CCCCCCCCCCC/C=C\C(C)(C)/C=C\CCCC(=O)O`, the Potency result in test [1], in test [2], in test [3], in test [4], in test [5] and in test [6] was “inactive” throughout.

For the compound `Cc1nc2n(c(=O)c1CCN1CCC(c3noc4cc(F)ccc34)CC1)CCCC2O` (stereo not drawn), the Potency result in test [1], in test [2], in test [3], in test [4], in test [5] and in test [6] was “inactive” in each case.
